From PubChem BioAssay (NCATS) come the findings set out here.

One test concerns MCC-13. Description: qHTS assay to identify novel small-molecules to repurpose for Merkel cell carcinoma treatment (AID 1296009). Note: nearly all actives have a fitted effect of over 60% in size. The note with it: MCC and control cell lines, CellTiter-Glo viability, 72 h; series mostly up to 46 µM. An outline of the steps:
(§1)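 qHTS format: cells treated with library compounds in DMSO across 8 (NPC) or 11 (MIPE) concentrations. Readout after 72 hr at 37 degree celsius was CellTiter-Glo luminescence.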
Background: qHTS replaces the single test concentration by a dilution series.

In the next test the test system is MCC-26. The description is as above. The settings on record: MCC and control cell lines, CellTiter-Glo viability, 72 h; series mostly up to 46 µM. An outline of the steps:
as §1
On the technique in general: In ATP-based viability assays light output follows the ATP content of the culture.

The subject of another test is MKL-1. The description is as above. The settings on record: MCC and control cell lines, CellTiter-Glo viability, 72 h; series mostly up to 46 µM. An outline of the steps: as §1
The next test concerns MKL-2. The description is as above. The note with it: MCC and control cell lines, CellTiter-Glo viability, 72 h; series mostly up to 46 µM. A digest of the protocol: as §1
Another test relates to UISO. Described as above. The settings on record: MCC and control cell lines, CellTiter-Glo viability, 72 h; series mostly up to 46 µM. An outline of the steps:
as §1

The next test concerns WaGa. The test is described as above. The note with it: MCC and control cell lines, CellTiter-Glo viability, 72 h; series mostly up to 46 µM. An outline of the steps: as §1
The next test deals with C33A. Description: Primary qHTS to identify gynecologic anti-cancer compounds using libraries of approved drugs and bioactive compounds (AID 1345084). Note: nearly all actives have a fitted effect of over 55% in size. The settings on record: Gynecologic cancer cell panel viability, ATPlite luminescence, 48 h; series mostly up to 57.5 µM. An outline of the steps:
(§2)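 Five-concentration response, 48 h; readout is ATP-driven luciferase luminescence.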

A further test relates to CAOV3. Described as above. The settings on record: Gynecologic cancer cell panel viability, ATPlite luminescence, 48 h; series mostly up to 57.5 µM. A digest of the protocol: as §2
The subject of another test is CASKI. The description is as above. The settings on record: Gynecologic cancer cell panel viability, ATPlite luminescence, 48 h; series mostly up to 57.5 µM. A digest of the protocol:
as §2

Another test deals with Es-2. The description is as above. The note with it: Gynecologic cancer cell panel viability, ATPlite luminescence, 48 h; series mostly up to 57.5 µM. A digest of the protocol:
as §2

The next test deals with HeLa. The test is described as above. The settings on record: Gynecologic cancer cell panel viability, ATPlite luminescence, 48 h; series mostly up to 57.5 µM. A digest of the protocol: as §2
The subject of the next test is Hek293T. The test is described as above. The settings on record: Gynecologic cancer cell panel viability, ATPlite luminescence, 48 h, control line for the selectivity index; series mostly up to 57.5 µM. An outline of the steps:
as §2

A further test has as its system JEG-3. Described as above. The note with it: Gynecologic cancer cell panel viability, ATPlite luminescence, 48 h; series mostly up to 57.5 µM. An outline of the steps: as §2
Another test relates to OV90. The description is as above. The settings on record: Gynecologic cancer cell panel viability, ATPlite luminescence, 48 h; series mostly up to 57.5 µM. An outline of the steps: as §2
The next test deals with PA-1. The test is described as above. The note with it: Gynecologic cancer cell panel viability, ATPlite luminescence, 48 h; series mostly up to 57.5 µM. A digest of the protocol:
as §2

Another test concerns SKOV3. Described as above. The settings on record: Gynecologic cancer cell panel viability, ATPlite luminescence, 48 h; series mostly up to 57.5 µM. A digest of the protocol: as §2
In the next test the test system is Tov-21-G. The description is as above. The settings on record: Gynecologic cancer cell panel viability, ATPlite luminescence, 48 h; series mostly up to 57.5 µM. A digest of the protocol:
as §2

In a further test the test system is Tov112D. The test is described as above. The note with it: Gynecologic cancer cell panel viability, ATPlite luminescence, 48 h; series mostly up to 57.5 µM. An outline of the steps: as §2
Test [1] in a line: Drug repurposing screens with cells derived from glioblastoma tumor samples (AID 1345199). Note: nearly all actives have a fitted effect of over 40% in size. The note with it: GBM patient neurospheres viability, ATP luminescence, 48 h. An outline of the steps:
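Four patient lines of CD133+ GBM neurospheres were screened at several concentrations; hits were retested in those lines plus three slower-growing GBM lines, using 48-hour treatment and ATP-based viability.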

The mark [2] stands for this setting: at 20 µM (top of the series), tumour line C.
Where [3] appears, read: at 21.2 µM (top of the series), tumour line B.
[4] abbreviates: at 45.9 µM (top of the series), tumour line B.
Where [5] appears, read: at 45.9 µM (top of the series), tumour line D.
Setting [6] is: at 46 µM (top of the series), tumour line A.
Setting [7] is: at 46.1 µM (top of the series), tumour line C.

Each structure is given as a SMILES string. “And” between values parts separate entries of the source, which are not always exact repeats. Identical values can stand only once. Results filed as inconclusive are left out. Where a structure was tested more than once in an assay, its records may differ in their call. Unmarked numbers belong to inactive results. The source made the active and inactive calls. Calls come from the whole dose curve; as a rule, active = well fitted curve in the direction sought with a large enough effect; inconclusive = small, poorly fitted or top-dose-only effect, or another doubt; inactive = no such curve, though single readings can be large; an effect the other way counts as inactive or inconclusive.
% is set by controls: 0 for no effect and ±100 for the full control effect; potency is the fitted concentration of half-maximal effect.

As to `Cc1ncc([N+](=O)[O-])n1CC(O)CCl` (stereo not given), the Potency result in the test with MCC-13, in the test on MCC-26, with MKL-1, in the test with MKL-2, in the test with UISO and in the test with WaGa was “inactive” throughout. Moreover, the Potency entry with C33A, in the test with CAOV3, with CASKI, in the test on Es-2, in the test on HeLa and with Hek293T was “inactive” each time. Moreover, the Potency result in the test with JEG-3, with OV90, in the test on PA-1, in the test on SKOV3, in the test with Tov-21-G and in the test on Tov112D was “inactive” in each case. Besides, the activity, negative = cell killing in test [1] (setting [2]) is -11.2%; in [1] (setting [3]) it was -18%; in [1] (at 21.2 µM (top of the series), tumour line D), -1.81%; in test [1] (at 21.3 µM (top of the series), tumour line A) it was -11.7%.
`Cc1cccc(Nc2cc(Cl)nc(SCC(=O)O)n2)c1C`: the Potency entry in the test on MCC-13, with MCC-26, in the test with MKL-1, in the test on MKL-2, with UISO and with WaGa was “inactive” in each case. Besides, the Potency entry in the test with C33A, in the test with CAOV3, with CASKI, in the test on Es-2, in the test on HeLa and with Hek293T was “inactive” each time. The Potency entry in the test on JEG-3, in the test with OV90, with PA-1, in the test on SKOV3, in the test with Tov-21-G and in the test with Tov112D was “inactive” each time. Besides, the activity, negative = cell killing was -5.07% in test [1] (setting [4]), -15.1% in test [1] (setting [5]), -33.3% in test [1] (setting [6]) and 0.18% in [1] (setting [7]).
In the case of `O=C1N=C(O)CN1/N=C/c1ccc(-c2ccc([N+](=O)[O-])cc2)o1`, the Potency result in the test with MCC-13, in the test with MCC-26, with MKL-1, in the test with MKL-2, in the test with UISO and in the test on WaGa was “inactive” in each case. Besides, the Potency entry in the test on C33A, with CASKI, in the test on Es-2, with HeLa, in the test with Hek293T and with JEG-3 was “inactive” throughout. In addition, the Potency entry in the test with OV90, in the test on PA-1, in the test on SKOV3, in the test on Tov-21-G and in the test with Tov112D was “inactive” throughout. The activity, negative = cell killing in test [1] (setting [4]) was -7.61%; in test [1] (setting [5]), 2.91%; in [1] (setting [6]), -22.1%; in test [1] (setting [7]), -1.99%.
As to `CC1(C)Oc2ccc(C#N)cc2[C@@H](N2CCCC2=O)[C@@H]1O`, the Potency result in the test on MCC-13, in the test on MCC-26, in the test on MKL-1, in the test with MKL-2, in the test with UISO and in the test on WaGa was “inactive” in each case. Also, the Potency result with C33A, with CASKI, with Es-2, with HeLa, in the test with Hek293T and in the test on JEG-3 was “inactive” throughout. Further, the Potency result with OV90, in the test on PA-1, in the test with SKOV3, in the test on Tov-21-G and with Tov112D was “inactive” in each case. The activity, negative = cell killing in test [1] (setting [4]) was -7.82% and 2.52%; in test [1] (setting [5]), -4.19% and -0.466%; in [1] (setting [6]) it was -32.5% and -12.3%; in [1] (setting [7]), -7.78% and -4.72%.
Take `CC(O)COc1ccccc1` (stereo not given): the Potency result with MCC-13, with MCC-26, in the test on MKL-1, with MKL-2, with UISO and in the test on WaGa was “inactive” each time. For the same molecule, the Potency entry in the test on C33A, in the test on CASKI, with Es-2, in the test with HeLa, with Hek293T and in the test with JEG-3 was “inactive” throughout. Also, the Potency entry in the test on OV90, in the test with PA-1, in the test with SKOV3, in the test on Tov-21-G and with Tov112D was “inactive” throughout. Further, the activity, negative = cell killing in test [1] (setting [4]) is -16.3%; in [1] (setting [5]) it was 2.5%; in test [1] (setting [6]), -19.2%; in [1] (setting [7]) it was -0.412%.
Turning to `O=c1cc(CO)occ1O`, the Potency entry in the test on MCC-13, with MCC-26, in the test with MKL-1, in the test with MKL-2, with UISO and in the test with WaGa was “inactive” each time. For the same molecule, the Potency result in the test with C33A, in the test with CAOV3, with CASKI, in the test on Es-2, in the test on HeLa and with Hek293T was “inactive” each time. For the same molecule, the Potency result with JEG-3, with OV90, in the test with PA-1, with SKOV3, with Tov-21-G and in the test on Tov112D was “inactive” in each case. Further, the activity, negative = cell killing in test [1] (setting [4]) is -1.08% and -4.58%; in test [1] (setting [5]), 14.9% and -7.17%; in [1] (setting [6]), -25.5% and -9.07%; in [1] (setting [7]), -15.8% and 18.8%.
For `C[C@]12CC[C@@H]3c4ccc(O)cc4CC[C@H]3[C@@H]1CC[C@@H]2OC(=O)CCC1CCCC1`, the Potency entry with MCC-13, with MCC-26, with MKL-1, with MKL-2, in the test with UISO and in the test on WaGa was “inactive” throughout. The Potency entry in the test with C33A, with CAOV3, with CASKI, with Es-2, with Hek293T and with JEG-3 was “inactive” each time. For the same molecule, the Potency entry with OV90, with PA-1, in the test with SKOV3, with Tov-21-G and in the test with Tov112D was “inactive” throughout. In addition, the Potency was 10 µM (active) and 20 µM (active) in the test on HeLa; 7.94 µM (active) and 22.4 µM (active) in [1] (tumour line A); 35.5 µM (active) in test [1] (tumour line B); 35.5 µM (active) and 20 µM (active) in [1] (tumour line D). In addition, the activity, negative = cell killing in test [1] (setting [7]) was -26.4% and -9.85%.
Turning to `CN1[C@@H]2CC(OC(=O)[C@H](CO)c3ccccc3)C[C@H]1[C@@H]1O[C@@H]12` (stereo not given in full), the Potency entry with MCC-13, in the test on MCC-26, with MKL-1, in the test on C33A, in the test on CASKI and with Es-2 was “inactive” throughout. The Potency entry in the test with HeLa, in the test with Hek293T, in the test with JEG-3, with OV90, in the test with PA-1 and in the test on SKOV3 was “inactive” throughout. The Potency entry in the test on Tov-21-G and in the test with Tov112D was “inactive” each time. For the same molecule, the activity, negative = cell killing in [1] (setting [4]) is -8.37% and 0.366%; in [1] (setting [5]), -25.9% and -16.8%; in [1] (setting [7]) it was 15.6% and -2.3%.
Turning to `CC(=O)c1ccc2c(c1)N(CCCN(C)C)c1ccccc1S2`, the Potency result in the test with MCC-13, in the test with MCC-26, in the test on MKL-1, in the test with UISO, in the test on C33A and in the test on CAOV3 was “inactive” each time. For the same molecule, the Potency entry in the test on CASKI, in the test with Es-2, in the test with Hek293T, with JEG-3, with PA-1 and in the test on Tov-21-G was “inactive” in each case. Besides, in the test on Tov112D, the Potency result was “inactive”. Further, the figures for the Potency (in the test with WaGa; in [1] (tumour line A)) were 26.6 µM (active) and 10 µM (active), respectively. For the same molecule, the activity, negative = cell killing is -20.2% in [1] (setting [2]) and -19.6% in [1] (setting [3]).
